# Measured values published in PubChem BioAssay (NCI).
# Compounds without any hit were thinned out: in the full panel of roughly 83,000, 20% have a hit.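 Treatment: one concentration, 48 hours, 96-well format. Scoring: percent growth, with anything below 10 considered active.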 Values without a mark were called inactive. Activity calls are given as the source filed them.
# How the values were obtained:
# Assay in all cases: NCI-60 one-dose screen, 48 h (100 = growth as untreated, 0 = no growth, -100 = all killed)
# Details in all cases: 10 µM
# NCI-H23 lung = system: NCI-H23 lung
# NCI-H226 lung = system: NCI-H226 lung
# NCI-H322M lung = system: NCI-H322M lung
# HOP-62 NSCLC = system: HOP-62 NSCLC
# NCI-H460 lung = system: NCI-H460 lung
# NCI-H522 lung = system: NCI-H522 lung
# A549/ATCC NSCLC = system: A549/ATCC NSCLC
# 786-0 renal = system: 786-0 renal
# COLO 205 colon = system: COLO 205 colon
# DU-145 prostate = system: DU-145 prostate
# K-562 leukemia = system: K-562 leukemia
# MALME-3M melanoma = system: MALME-3M melanoma
# MDA-MB-231 breast = system: MDA-MB-231 breast
# RXF 393 renal = system: RXF 393 renal
# SF-295 CNS = system: SF-295 CNS
# SF-539 CNS = system: SF-539 CNS
# UACC-257 melanoma = system: UACC-257 melanoma
# M14 melanoma = system: M14 melanoma
# HCT-15 colon = system: HCT-15 colon
# SF-268 CNS = system: SF-268 CNS
Structure (SMILES),growth (NCI-H23 lung),growth (NCI-H226 lung) [%],growth (NCI-H322M lung),growth (HOP-62 NSCLC),growth (NCI-H460 lung),growth (NCI-H522 lung),growth (A549/ATCC NSCLC),growth (786-0 renal),growth (COLO 205 colon),growth (DU-145 prostate),growth (K-562 leukemia),growth (MALME-3M melanoma),growth (MDA-MB-231 breast),growth (RXF 393 renal) [%],growth (SF-295 CNS),growth (SF-539 CNS),growth (UACC-257 melanoma),growth (M14 melanoma),growth (HCT-15 colon),growth (SF-268 CNS)
COc1ccc(-c2nc3sccn3c2-c2nc3c([nH]2)C(=O)c2ccccc2C3=O)cc1,95.7%,95.1,108%,107%,91.3%,96.8%,67.5%,89.4%,102%,104%,84.8%,151%,96.1%,98.2,87.2%,98%,89.2%,130%,87.8%,
COc1ccc(/C(=C2/O[C@@H]([C@H]3COC(C)(C)O3)[C@H]3OC(C)(C)O[C@@H]23)c2cc(OC)c(OC)c(OC)c2)cc1O,81.2%,113,91.5%,91.3%,104%,51.8%,80.1%,86.3%,121%,45.6%,10.2%,69.6%,54.5%,,77.6%,21.5%,126%,19.5%,32.5%,37.8%
COc1ccc(NC(=O)Cc2nc3nc4sc(C)c(C)c4c(=O)n3[nH]2)cc1,101%,86.7,94.5%,107%,110%,90.3%,91.2%,104%,118%,110%,109%,89.2%,108%,,91.3%,103%,101%,103%,99.7%,109%
Cc1cc(O)c(C(C)(C)C)cc1Sc1cc(C(C)(C)C)c(O)cc1C,44.5%,84.3,81.6%,62%,42%,48.3%,35.2%,79.9%,90.7%,50%,14.6%,73.7%,-9.88% (active),,53.4%,77.8%,30.9%,0.358% (active),44.3%,49.4%
COc1cc(C(=C2O[C@@H]([C@H]3COC(C)(C)O3)[C@H]3OC(C)(C)O[C@@H]23)c2cc(OC)c(OC)c(OC)c2)cc(OC)c1OC,95.2%,94.4,103%,104%,111%,106%,106%,97.2%,117%,112%,91.8%,123%,91.6%,,110%,111%,105%,106%,103%,113%
COC(=O)C(=C\c1ccc2c(c1)OCO2)/C(=C/c1ccc2c(c1)OCO2)C(=O)OC,92.4%,97.8,96.9%,102%,112%,86%,101%,98.1%,102%,103%,108%,101%,107%,,95.3%,96.1%,108%,99.4%,97.8%,96%
ClCCOCCn1cnc2c(Cl)nc(Cl)nc21,55.1%,74.8,89.9%,88.6%,28.5%,60.1%,60.7%,87.6%,88.1%,-5.51% (active),28.2%,112%,58.2%,,70.2%,96.8%,59.9%,46.5%,18.4%,45.3%
O=C(Cc1csc2nc(-c3ccc(Cl)cc3)cn12)N/N=C/c1ccccc1O,59.5%,56.2,51.4%,40.3%,18.5%,49.2%,36.9%,32.9%,16.5%,-8.65% (active),41%,74.5%,35.5%,,37.6%,67.3%,46.5%,47.1%,17.2%,37.9%
CCN(CC)CCSCCCNc1c2ccc(Cl)cc2nc2ccc(OC)cc12,-30.8% (active),48.7,-35.6% (active),-31.6% (active),-39.7% (active),-79.1% (active),-29.5% (active),-37.3% (active),-82.9% (active),1.82% (active),-13.3% (active),-69.1% (active),-59.9% (active),,-79% (active),-75.2% (active),-77.1% (active),-73.7% (active),-30.8% (active),-39.2% (active)
COc1ccc(-c2nnc(-c3c(-c4ccccc4)nc4ncccn34)o2)cc1OC,97.2%,93.2,94.2%,84.6%,107%,94.2%,96%,102%,100%,109%,88.8%,121%,91.3%,98.3,101%,94.5%,96.7%,119%,100%,
COc1ccc2c(c1)/C(=C\c1c[nH]c3ccc(OC)cc13)C(=O)N2,49.4%,72.7,54.7%,51%,53.2%,50.3%,30.8%,70.9%,36.7%,63.1%,11.6%,91.8%,42.3%,60.5,74%,74.2%,68.1%,29.8%,31.6%,
CCN(CC)CCCOCCCNc1cc(OC)cc2cccnc12,83.8%,85,98.7%,91.7%,103%,82.5%,93.4%,104%,31.2%,116%,94.3%,104%,78%,,101%,108%,83.1%,106%,102%,96.7%
O=C(Nc1cccc(Br)c1)c1cc(=O)[nH]c2ccccc12,103%,82.9,94.2%,64.3%,105%,86.7%,94.1%,103%,85.1%,110%,55.8%,101%,93.6%,77.4,112%,92%,,104%,92.4%,94.8%
O=C(CC(c1ccccc1)N1CCOCC1)c1ccccc1 (stereo not drawn),83.3%,90.8,96.9%,88.2%,106%,88.5%,97.4%,80.9%,116%,80.3%,27.9%,87.6%,98.6%,,94.9%,97.5%,80.5%,95.8%,92.2%,91.8%
O=C(Nc1nc2ccc(F)cc2s1)c1cc(-c2ccc(F)cc2)n2nc(-c3ccccc3)cc2n1,79.7%,105,111%,64.1%,59.5%,98.9%,92.1%,101%,96.4%,87%,99.9%,-1.39% (active),83.5%,104,94.8%,93.6%,59.2%,81%,90.8%,
CCN(CC)CCCC(C)Nc1nc(-c2ccc(OC)cc2)nc2cc(Cl)ccc12 (stereo not drawn),73.2%,91.7,65.4%,70.5%,72.5%,35.6%,69.6%,65.5%,41.6%,77.9%,44.3%,79.2%,28.9%,,89.7%,62%,46%,-29% (active),49.9%,60.1%
Cc1cccc(Cl)c1NC(=O)c1ccc2nc(NC(=O)NC3CCN(C)CC3)sc2c1,82.3%,121,95.5%,63.1%,114%,83.5%,91.5%,91.2%,37.4%,103%,7.86% (active),60.8%,96.7%,,83.5%,44.3%,84.7%,104%,101%,86%
